In all, about 13,000 compounds were measured (“IFI”: median about 4, highest 2% from about 17 on). For the sample, the highest values were picked, then their nearest neighbours and some compounds at random.
experiment: GSK_TCMDC: Inhibition Frequency Index (IFI). The number of non-kinase HTS assays where a compound showed > 50 % inhibition, expressed as a percentage of the number of such assays in which the compound was tested; assay type: functional

In order of falling IFI:
1. CC(C)COc1ccc2ccccc2c1CNCCCCCCNCc1c(OCC(C)C)ccc2ccccc12  22.9%
2. COc1c(CNCCCCCCNCc2c(OC)c(OC)c3ccccc3c2OC)c(OC)c2ccccc2c1OC  21.3%
3. N#Cc1ccc(NC(=O)Nc2ccc(OC(F)(F)F)cc2)cc1  20.5%
4. O=C(Nc1ccc(OC(F)(F)F)cc1)Nc1ccc([N+](=O)[O-])cc1  20.1%
5. CCC(COCc1ccc(Cl)cc1)N(C)CCN(C)C(CC)COCc1ccc(Cl)cc1 (stereo not given)  19.6%
6. CCCCOc1cc(OC)c2ccccc2c1CCNCCCCNCCc1c(OCCCC)cc(OC)c2ccccc12  19.1%
7. O=C(Nc1ccc(C(F)(F)F)cc1)Nc1cccc([N+](=O)[O-])c1  19.1%
8. CC(C)Oc1ccc2ccccc2c1CNCCCCCCNCc1c(OC(C)C)ccc2ccccc12  18.5%
9. COc1cc([N+](=O)[O-])ccc1NC(=O)Nc1ccc(OC(F)(F)F)cc1  18.4%
10. COc1c(OC)c(OC)c2ccccc2c1CCNCCCCNCCc1c(OC)c(OC)c(OC)c2ccccc12  18.3%
11. CC1(C)C(=O)N=C2C1=C(O)C(=O)c1ccccc12  17.2%
12. Nc1cccc(CNCc2ccc(-c3cccc(-c4nc5cc(C(F)(F)F)ccc5[nH]4)c3)cc2)c1  15.2%
13. COc1c(OC)c(OC)c2ccccc2c1CNCCCCCCNCc1c(OC)c(OC)c(OC)c2ccccc12  14.8%
14. COc1cc2ccccc2cc1CCNCCCCNCCc1cc2ccccc2cc1OC  14.8%
15. COc1cc2ccccc2c(OC)c1CCNCCCCNCCc1c(OC)cc2ccccc2c1OC  14.5%
16. COc1cc2ccccc2c(OC)c1CNCCCCCCNCc1c(OC)cc2ccccc2c1OC  12.9%
17. O=C(Nc1cccc([N+](=O)[O-])c1)Nc1cccc(C(F)(F)F)c1  12.4%
18. CSc1ccc2ccccc2c1CNCCCCCCNCc1c(SC)ccc2ccccc12  12.3%
19. COc1cc2ccccc2c(CNCCCCCCNCc2c(OC)c(OC)cc3ccccc23)c1OC  12.1%
20. O=C(Nc1cccc([N+](=O)[O-])c1)Nc1ccc(Cl)c(C(F)(F)F)c1  10%
21. COc1ccc2ccccc2c1CNCCCCCCNCc1c(OC)ccc2ccccc12  9.93%
22. O=C(Nc1ccc([N+](=O)[O-])cc1)Nc1cc(OCC(F)(F)F)cc(OCC(F)(F)F)c1  9.6%
23. O=C(Nc1ccc([N+](=O)[O-])cc1)Nc1cc(C(F)(F)F)ccc1F  8.62%
24. COc1ccc2c(CNCCCCCCNCc3c(OC)ccc4cc(OC)ccc34)c(OC)ccc2c1  7.38%
25. CCN(CCNS(C)(=O)=O)c1ccc(N)c(C)c1  7.32%
26. CCN(CC)C(C)(C)CN(Cc1ccc(-c2ccc(C(F)(F)F)cc2)cc1)C(=O)Cn1c(CCc2cccc(F)c2F)nc(=O)c2ccccc21  6.94%
27. NC(=O)c1cccc(C(=O)Nc2cccc(-c3ccc(-c4nc5cc(C(F)(F)F)ccc5[nH]4)cc3)c2)c1  6.67%
28. CC(=NNC(S)=Nc1ccccc1Cl)c1ccccn1  6.57%
29. CCc1c(CCNCCCCCCNCCc2ccc(OC)c(OC)c2CC)ccc(OC)c1OC  6.47%
30. Cc1nnsc1C(=O)Nc1cccc(-c2cccc(-c3nc4cc(F)ccc4[nH]3)c2)c1  6.42%
31. CC(=O)Nc1ncc(C(=O)Nc2cccc(-c3cccc(-c4nc5cc(C(F)(F)F)ccc5[nH]4)c3)c2)s1  5.41%
32. O=C(Nc1ccc(Oc2ccc(OC(F)(F)F)cc2)cc1)c1ccco1  5.22%
33. Cc1ccc2c(=NN=Cc3cccc(F)c3)cc(C)[nH]c2c1  5.15%
34. CN(C)CCC(O)C=C(c1ccc(Cl)cc1)c1ccc(Cl)cc1 (stereo not given)  4.69%
35. CN(CCCCN)Cc1ccc(-c2ccc(Cl)cc2)cc1  4.44%
36. C=CCOC(=O)N1CCC(CNCc2cccc(-c3ccc(-c4nc5cccc(C)c5[nH]4)s3)c2)C1 (stereo not given)  3.81%
37. N=C(N)Nc1nc(-c2cccc(NC(=O)NCc3ccc(OC(F)(F)F)cc3)c2)cs1  3.79%
38. COc1cc(C)nc2ccc(NC(=O)Nc3ccc([N+](=O)[O-])cc3C)cc12  3.01%
39. COc1cccc(OC)c1OCCCON1C(=N)N=C(N)NC1(C)C  2.9%
40. CC(CN1CCN(C)CC1)C(=O)Nc1ccc(-c2cccc(-c3nc4cc(F)ccc4[nH]3)c2)cc1 (stereo not given)  2.78%
41. COc1cc(NC(=O)Nc2ccc([N+](=O)[O-])cc2OC)c(OC)cc1Cl  1.83%
42. CN(C)c1ccc(NC2=NC(N)=NC(C)(C)N2)cc1  1.82%
43. CCN(CC)CCCC(C)N=c1cc(C=Cc2ccc([N+](=O)[O-])cc2)[nH]c2ccc(OC)cc12 (stereo not given)  1.65%
44. COc1cc(F)c2nccc([C@@H](O)CN3CCC(NCc4cc5c(cc4F)OCCO5)CC3)c2c1  1.59%
45. O=C(Nc1ccc(CCNCc2ccccc2)cc1)Nc1ccc(OC(F)(F)F)cc1  0.72%

Source: ChEMBL document CHEMBL1157539, “Thousands of chemical starting points for antimalarial lead identification” (Nature, 2010)
